Experimental findings from PubChem BioAssay AID1981 (Southern Research Specialized Biocontainment Screening …, 2009) are described below.

Molecules are shown by their SMILES. Out of some 2,200 compounds screened, about 480 (22%) were called active. These entries were drawn from the full list. Entries with a potency or affinity are not part of this list. Unmarked numbers belong to inactive results. How the calls were made is not given here.

The test in a line: S. Typhimurium GFP fluorescence modified counterscreen for PhoP regulon inhibitor project dose response (AID 1981).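 Further: 0% = induced DMSO wells and 100% = uninduced wells.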 The following applies: 4 h; series mostly up to 150 µM; inhibition: at the top concentration.
As to `Cc1ccc(C=Nc2ccccc2C(N)=O)cc1`, the “inhibition” value was 17.5%.
The value for `CCOc1c(Br)cc(CNCc2cccs2)cc1OC` was -0.6%; that for `Clc1ccc(Cn2ncc3c(NCc4ccco4)ncnc32)c(Cl)c1` was 5.71%; that for `Cc1ccc(NC(=O)CCCSc2nc3ccccc3[nH]2)cc1` was 28.1%.
For `O=C(Nc1cccnc1)c1cc(F)cc(F)c1`, the “inhibition” value is -0.92%.
Regarding `Cc1cc(C)c2nc(NNC(=O)c3ccc(S(=O)(=O)N4CCCCC4)cc3)sc2c1`, the “inhibition” value was 17.3%.
With `COC(=O)c1sccc1NC(=O)C1C2C=CC(O2)C1C(=O)O` (stereo not given) the figure was -1.72%; with `Nc1ccc(C(=O)OCc2nc3ccccc3[nH]2)cc1`, -1.26%; with `CCOc1ccc(/C=N/O)cc1`, -0.89%.
Turning to `CCN1CCN(C(=O)c2ccc(COc3ccc(Cl)cc3)o2)CC1`, the “inhibition” value was 10.1%.
Turning to `CCOc1ccc(CCNC(=O)c2cc3sc(Cl)cc3n2C)cc1OCC`, the “inhibition” value was -3.59%.
With `O=C(O)Cc1sc(Nc2ccc(Cl)cc2)nc1-c1cccs1` the figure was -2.18%; with `S=C(c1ccc2c(c1)OCO2)N1CCCC1`, -6.34%; with `Cc1ccc(-c2n[nH]c(=S)n2/N=C/c2cc3c(cc2[N+](=O)[O-])OCO3)cc1`, -15.8%.
`O=c1[nH]c(SCc2nc3ccccc3c(=O)n2-c2ccccc2C(F)(F)F)nc2ccccc12`: the “inhibition” value is -13.6%.
With `CCC(OC(=O)C(NC(=O)c1ccccc1)c1ccccc1)C(=O)Nc1cc(C)on1` (stereo not given) the figure was 5.39%; with `S=c1[nH]nc(Cc2cccc3ccccc23)o1`, -10.1%; with `Cc1ccc(S(=O)(=O)N2C(=O)CCC2C(=O)N2CCN(C)CC2)cc1` (stereo not given), -2.92%.
The value for `CN(C)c1nc(N)nc(Cn2ccnc2)n1` was -5.8%.
For `CC(NCc1ccc(Cl)c(Cl)c1)C(O)c1ccccc1` (stereo not given), the “inhibition” value was -19%.
Regarding `CCCc1cc(C(=O)Cc2ccc(C(=O)OCC)o2)c(O)cc1O`, the “inhibition” value is -3.34%.
For `COc1ccc(C(=O)Nn2c(SCC(=O)N3CCC(C)CC3)nc3ccccc3c2=O)cc1`, the “inhibition” value was -14.4%.
For the compound `O=C(COc1ncnc2sccc12)N1CCN(S(=O)(=O)c2ccc(Cl)cc2)CC1`, the “inhibition” value is 29.1%.
On to `O=S(=O)(c1ccc2c(c1)OCCO2)N1CCN(c2cccc(Cl)c2)CC1`, for which the “inhibition” value is -19.9%.
With `COc1ccc(N(C(=O)CCl)C(C(=O)NCCc2ccccc2)c2cccs2)cc1` (stereo not given) the figure was 4.65%.
The value for `S=C(Nc1ccc2snnc2c1)N1CCN(c2ccccn2)CC1` was -9.77%; that for `CCn1c2ccccc2c2nnc(SCC(=O)Nc3ccc4c(c3)OCO4)nc21` was 2.92%; that for `CCCn1c(SCC(=O)c2c(C)[nH]c(C)c2C(=O)OCC)nc2ccccc21` was -12.6%.
The value for `COc1cc(CNc2ccc(CNc3ncn[nH]3)cc2)ccc1OCc1ccccc1` was -24.6%; that for `Clc1ccc(CNc2ccc(CNc3ncn[nH]3)cc2)cc1` was -3.52%; that for `CC(C)(C)c1n[nH]c(=S)n(/N=C/c2cccs2)c1=O` was -8.95%.
For `Cc1cccc(Nc2nnc(SCC(=O)NC3CCCc4ccccc43)s2)c1` (stereo not given), the “inhibition” value was 1.85%.
For the compound `CCCCOc1ccc(S(=O)(=O)NNC(=O)C2Cc3c(ccc4ccccc34)O2)cc1` (stereo not given), the “inhibition” value was -5.32%.
Take `Clc1ccc(SCCCCn2ccnc2)cc1`: the “inhibition” value is 8.1%.
For `Cc1c(NS(=O)(=O)c2ccccc2)c(=O)n(-c2ccccc2)n1C`, the “inhibition” value was -9.48%.
For `CN1CCN(Cc2nc3ccccc3c(=O)[nH]2)CC1`, the “inhibition” value was -4.9%.
Take `CC(O)CNc1cc(N)c([N+](=O)[O-])cc1[N+](=O)[O-]` (stereo not given): the “inhibition” value is 14.6%.
Take `O=P1(NC2CCCC2)COc2ccccc2OC1`: the “inhibition” value is -4.44%.
The value for `c1ccc(Nc2nc3ccccc3[nH]2)nc1` was -5.82%; that for `c1ccc(Nc2ccnc(Nc3ccccc3)n2)cc1` was -7.88%; that for `O=C1CN(C(=O)COC(=O)CCC(=O)c2ccc3c(c2)OCCO3)c2ccccc2N1` was -5.91%.
The value for `CSC(=NS(=O)(=O)c1ccccc1)SC` was 12.9%; that for `O=C(c1ccccc1)C(CN1CCCC1)c1ccccc1` (stereo not given) was 22.5%.
Consider `NC1=NC(=Nc2ccc(Cl)cc2)c2ccccc21`, for which the “inhibition” value was 4.99%.
In the case of `C(=Nc1ccc(Nc2ccccc2)cc1)c1ccc2ccccc2c1`, the “inhibition” value was 6.23%.
With `CCOC(=O)N1CCN(c2nc(C)c3c(n2)CCCC3=O)CC1` the figure was -14.1%; with `Cc1cc(=O)oc2cc(OCC(O)CN3CCc4ccccc4C3)ccc12` (stereo not given), 13.5%.
Consider `CN1CCCC(OC(=O)c2ccc3c(c2)OCCO3)C1` (stereo not given), for which the “inhibition” value is -4.27%.
On to `COc1nc(N(c2ccccc2)c2ccccc2)nc(-n2ccnc2)n1`, for which the “inhibition” value is -7.09%.
Turning to `COc1ccc(-c2cc(C(=O)Nc3ccc(S(=O)(=O)Nc4ncccn4)cc3)c3ccccc3n2)cc1`, the “inhibition” value was -10.9%.
For `COC(=O)c1ccc(Sc2ccccc2NS(=O)(=O)c2ccc(C)cc2)nc1`, the “inhibition” value was 0.44%.
The value for `O=C(c1ccco1)N1CCN(c2ncnc3c2[nH]c2ccccc23)CC1` was 10.7%; that for `CN(CC(=O)NCc1cccc(F)c1)C(=O)c1ccco1` was -7.79%.
With `COCCCNc1ccnc2c(Cl)cccc12` the figure was -3.72%; with `C=CCOc1ccc(/C=N/NC(=O)CN(c2cc(Cl)ccc2OC)S(=O)(=O)c2ccc(C)c([N+](=O)[O-])c2)cc1`, -3.87%; with `CN(CC(=O)Nc1ccc(C#N)cc1)Cc1ccc(Cl)cc1`, -10.4%.
With `O=C(CSc1ccc(Cl)cc1)Nc1ccccc1N1CCN(C(=O)c2ccc(Cl)cc2)CC1` the figure was 0.39%; with `Cc1nc(C(=O)Nc2ccc(Cl)cc2)nn1-c1ccc([N+](=O)[O-])cc1`, -9.42%.
Take `OC1(c2ccc3ccccc3c2)CCN(Cc2ccccc2)C1` (stereo not given): the “inhibition” value was 6.84%.
The value for `NNC(=O)c1cc2ccccc2cc1O` was 22.8%; that for `NC(=NCCc1c[nH]c2ccccc12)NC(=O)c1ccc(F)cc1` was -0.38%.
The value for `C=CCSc1ncnc2sc(C)c(C)c12` was -7.55%.
The value for `Cc1cc2cc(CCNC(=O)c3cccs3)c(=O)[nH]c2cc1C` was -4.98%.
As for `CCOC(=O)c1cnc2ccc(OC)cc2c1Nc1ccc2c(c1)OCCO2`, the “inhibition” value is -11.6%.
As to `COc1cccc(Cn2cnc3c(NS(=O)(=O)c4cccc(Cl)c4Cl)c(C)c(C)cc32)c1`, the “inhibition” value is 5.67%.
For `Cc1cc(Oc2ccc(-c3nnc(-c4ccccc4)o3)cc2[N+](=O)[O-])ccc1Cl`, the “inhibition” value is -8.24%.
The value for `O=c1[nH]c(CSc2nnc(NCCCN3CCOCC3)s2)nc2cc(Cl)ccc12` was -9%; that for `O=C(Nc1ccc(O)cc1)c1cc2n(n1)C(C(F)(F)F)CC(c1ccco1)N2` (stereo not given) was -4.44%; that for `CCOc1cc(C2Nc3cccc4cccc(c34)N2)ccc1O` was 1.35%.
With `OC(COc1ccc2c(c1)CCC2)Cn1cnc2ccccc21` (stereo not given) the figure was -11.3%.
For `O=C1CC(SCc2nc3ccccc3[nH]2)C(=O)N1c1ccc(Cl)cc1` (stereo not given), the “inhibition” value is -5.15%.
The value for `Cc1c(Cl)cccc1NC(=O)CSc1ncnc2c1cnn2CCc1ccccc1` was -3.55%.
Regarding `Cc1ccc(S(=O)(=O)N2CCC(C(N)=O)CC2)c(C)c1C`, the “inhibition” value is -25.7%.
On to `O=C1C2=C(NC(=S)NC2c2ccc(Cl)cc2)NC(c2ccc(Cl)cc2)N1c1ccc(Cl)cc1` (stereo not given), for which the “inhibition” value is -2.67%.
On to `Cc1nc(-c2ccccc2)cc(=O)[nH]1`, for which the “inhibition” value was -14.2%.
Regarding `CC(=O)C1=C(C)Nc2ncnn2C1c1ccccc1OCc1ccccc1` (stereo not given), the “inhibition” value is -7.39%.
On to `O=C(Nc1ccc2c(c1)OCO2)c1cnn2cccnc12`, for which the “inhibition” value is -0.91%.
With `CC(O)CNCCNCc1c(OCc2ccccc2)ccc2ccccc12` (stereo not given) the figure was -9.96%.
With `OCCN(Cc1ccccc1)Cc1ccc(Cl)cc1` the figure was 3%; with `N#CC1=C(N)Oc2c(O)cc3ccccc3c2C1c1ccsc1` (stereo not given), -1.53%; with `COc1ccc(Nc2ccc3c(c2)=NC2(CCCCC2)[N+]=3[O-])cc1`, -15.4%.
`COc1ccc(Nc2sc(C(=O)Nc3cccc(Cl)c3)c(N)c2C(=O)Nc2ccccc2OC)cc1`: the “inhibition” value is 35.8%.
The value for `COc1ccc(OCCSc2nnc(-c3ccc(OC)cc3)n2N)cc1` was 4.18%; that for `O=C(CC(NS(=O)(=O)c1ccc(Cl)cc1)c1ccco1)N1CCc2ccccc21` (stereo not given) was 8.18%.
For the compound `Cc1cc(-c2nnc(-c3ccccc3)c(-c3ccccc3)n2)c(C)o1`, the “inhibition” value is 24.3%.
Consider `CO/N=C\CC(=O)Nc1ccc(F)cc1`, for which the “inhibition” value was -6.1%.
Turning to `Cc1ccc(NC(=S)NCc2cccnc2)cc1`, the “inhibition” value is 3.19%.
With `Oc1ccc(/C=N/NC(=S)Nc2cccnc2)c(O)c1` the figure was 39.1%.
For the compound `COc1cccc(NC(=O)NCCCN2CCN(c3ccc(F)cc3)CC2)c1`, the “inhibition” value is -1.75%.
The value for `Cc1ccc(-n2c(C)cc(-c3csc(N)n3)c2C)cc1` was -31%; that for `CCOc1ccc(C(=O)NC(=S)Nc2ccc(N3CCCCC3)cc2)cc1[N+](=O)[O-]` was 4.6%; that for `CCOc1ccc(C(=O)Nc2ccccc2CC)cc1[N+](=O)[O-]` was -2.2%.
In the case of `CCOc1ccc(CSC(=N)N)cc1[N+](=O)[O-]`, the “inhibition” value was 12.9%.
`CC(C)NC(=O)/C(=N\O)c1ccccc1`: the “inhibition” value is -9.11%.
With `Cc1ccc(Oc2nnc(-c3ccccc3)c3ccccc23)cc1` the figure was 1.47%.
With `CCn1c(SCC(=O)N2CCCCC2)nc(O)cc1=O` the figure was -21.6%; with `Cc1ccc(Nc2cc(=O)[nH]c(=O)[nH]2)c(C)c1`, 13.7%.
The value for `CCn1c2ccccc2c2cc(C3N=C(N)Nc4nc5ccccc5n43)ccc21` (stereo not given) was 10.1%; that for `CCn1cc(C(=O)O)c(=O)c2cc(OC)ccc21` was 11.1%.
`COc1ccc(Oc2coc3cc(OC(=O)c4cccs4)ccc3c2=O)cc1`: the “inhibition” value was 6.15%.
With `CCOC(=O)c1ccc(NC(=O)Nc2cc(C)on2)cc1` the figure was -17.7%.
Consider `COC(=O)C1C(=O)C=C(N2CCOCC2)CC1(C)C` (stereo not given), for which the “inhibition” value is -4.96%.
Turning to `O=C(CNC(=O)OCc1ccccc1)NCC(=O)N1CCCC1C(=O)OCc1ccccc1` (stereo not given), the “inhibition” value is -7.85%.
For `COc1ccc(C2=C(Nc3ccc(C)cc3)c3ccccc3C2=O)cc1`, the “inhibition” value is -11%.
The value for `O=c1c(Cl)c(Cl)cnn1Cc1ccccc1Cl` was -13.2%.
With `N=c1sccn1CC(=O)Nc1ccccc1Oc1ccccc1` the figure was 0.14%; with `CC(=O)N1CCC(N(CCN2CCOCC2)C(=S)Nc2cccc(C)c2C)CC1`, -5.55%.
With `CCCNC(=O)COC(=O)CCC(=O)c1ccc(F)cc1`, the “inhibition” value is -6.56%.
The value for `NC(=NCc1ccc2c(c1)OCO2)NC(=O)c1ccccc1` was 19.6%; that for `O=C(CN1CCCCC1)Nc1cccc2c1OCO2` was -3.16%.
The value for `O=C(Nc1ccc2oc(-c3ccc(Cl)c(Cl)c3)nc2c1)c1ncn[nH]1` was -19.4%; that for `CCOC(=O)C1=C(C)Nc2nc3ccccc3n2C1c1cccs1` (stereo not given) was -8.32%.
The value for `COc1ccc(-c2nc3ccccc3c(=O)n2-c2nccs2)cc1` was -6.63%; that for `Brc1cccc(CNc2nc3ccccc3n2CCN2CCCCC2)c1` was -11.9%; that for `CC(=O)N1C(=O)C2(C(C#N)=C(N)Oc3c2c(C)nn3-c2ccccc2)c2ccccc21` (stereo not given) was 6.5%.
